Data from PubChem BioAssay AID1159580 (chemical genetic matrix, 2015).
Several values for one entry are separate records, joined by “and”; a condition that tells them apart may be missing. Equal entries are not always repeated. Among all 5,500 compounds or so, about 2,000 (36%) were called active. Another 18% or so got no clear call; they are omitted. Cut-off read from the data, not from the text of the source: active = normalized growth mostly below about 0.91 (no sharp cut-off); inconclusive = no clear call, values can overlap the other calls; inactive = mostly above about 0.92. Some of the results follow.

Assay: chemical genetic growth profiling, strain panel (AID 1159580);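 note: tested at 20 µM; growth read once vehicle control cultures reached saturation at 30 °C; 1 = growth at the plate median or of vehicle wells; lower values mean less growth of the strain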
Conditions: S. cerevisiae deletion strains, growth OD

Measured: normalized growth

S=C=NCc1ccccc1
active: locus YAL013W, strain DEP1, stronger effect = lower value 0.0579 | locus YAL021C, strain ccr4, stronger effect = lower value 0.661 | locus YAL026C, strain drs2, stronger effect = lower value 0.0761 | locus YAL030W, strain snc1, stronger effect = lower value 0.0648 | locus YBL061C, strain skt5, stronger effect = lower value 0.079 | locus YBR009C, strain hhf1, stronger effect = lower value 0.0753 | locus YBR021W, strain FUR4, stronger effect = lower value 0.17 | locus YBR023C, strain chs3, stronger effect = lower value 0.0813 | locus YBR171W, strain sec66, stronger effect = lower value 0.117 | locus YBR229C, strain ROT2, stronger effect = lower value 0.0461 | locus YBR231C, strain swc5, stronger effect = lower value 0.0718 | locus YBR279W, strain paf1, stronger effect = lower value 0.0918 | locus YCL011C, strain gbp2, stronger effect = lower value 0.0749 | locus YCL016C, strain dcc1, stronger effect = lower value 0.0958 | locus YCL029C, strain bik1, stronger effect = lower value 0.0592 | locus YCL061C, strain MRC1, stronger effect = lower value 0.0833 | locus YCL069W, strain vba3, stronger effect = lower value 0.0787 | locus YCR088W, strain abp1, stronger effect = lower value 0.069 | locus YDL005C, strain med2, stronger effect = lower value 0.583 | locus YDL035C, strain GPR1, stronger effect = lower value 0.0548 | locus YDL040C, strain nat1, stronger effect = lower value 0.139 | locus YDL074C, strain BRE1, stronger effect = lower value 0.0981 | locus YDL101C, strain DUN1, stronger effect = lower value 0.0649 | locus YDL134C, strain PPH21, stronger effect = lower value 0.0517 | locus YDL185W, strain tfp1, stronger effect = lower value 0.0574 | locus YDL192W, strain arf1, stronger effect = lower value 0.0627 | locus YDR001C, strain nth1, stronger effect = lower value 0.07 | locus YDR069C, strain doa4, stronger effect = lower value 0.143 | locus YDR101C, strain arx1, stronger effect = lower value 0.0574 | locus YDR137W, strain rgp1, stronger effect = lower value 0.616 | locus YDR150W, strain NUM1, stronger effect = lower value 0.0586 | locus YDR159W, strain sac3, stronger effect = lower value 0.275 | locus YDR162C, strain NBP2, stronger effect = lower value 0.0541 | locus YDR195W, strain ref2 0.187 | locus YDR297W, strain sur2, stronger effect = lower value 0.068 | locus YDR318W, strain mcm21, stronger effect = lower value 0.0636 | locus YDR334W, strain swr1, stronger effect = lower value 0.0851 | locus YDR335W, strain msn5, stronger effect = lower value 0.0739 | locus YDR388W, stronger effect = lower value 0.061 | locus YDR392W, strain spt3, stronger effect = lower value 0.112 | locus YDR502C, strain sam2, stronger effect = lower value 0.0605 | locus YEL003W, strain gim4, stronger effect = lower value 0.0605 | locus YEL037C, strain rad23, stronger effect = lower value 0.178 | locus YEL061C, strain CIN8 (second series), stronger effect = lower value 0.0786 | locus YEL061C, strain CIN8, stronger effect = lower value 0.05 | locus YER015W, strain faa2, stronger effect = lower value 0.0762 | locus YER016W, strain bim1, stronger effect = lower value 0.081 | locus YER110C, stronger effect = lower value 0.0778 | locus YER111C, strain swi4, stronger effect = lower value 0.0829 | locus YER155C, strain BEM2 (second series), stronger effect = lower value 0.0957 | locus YER155C, strain BEM2, stronger effect = lower value 0.0627 | locus YER167W, strain BCK2, stronger effect = lower value 0.0526 | locus YFR010W, strain ubp6, stronger effect = lower value 0.136 | locus YGL078C, strain dbp3, stronger effect = lower value 0.0565 | locus YGL086W, strain mad1, stronger effect = lower value 0.0589 | locus YGL167C, strain pmr1, stronger effect = lower value 0.393 | locus YGL173C, strain kem1, stronger effect = lower value 0.214 | locus YGL227W, strain vid30, stronger effect = lower value 0.072 | locus YGL240W, strain doc1, stronger effect = lower value 0.203 | locus YGL248W, strain PDE1, stronger effect = lower value 0.0468 | locus YGL253W, strain hxk2, stronger effect = lower value 0.0793 | locus YGR078C, strain PAC10, stronger effect = lower value 0.0557 | locus YGR135W, strain pre9, stronger effect = lower value 0.066 | locus YGR229C, strain SMI1, stronger effect = lower value 0.0658 | locus YGR252W, strain gcn5, stronger effect = lower value 0.176 | locus YHR013C, strain ard1, stronger effect = lower value 0.175 | locus YHR027C, strain rpn1, stronger effect = lower value 0.103 | locus YHR030C, strain SLT2, stronger effect = lower value 0.0491 and 0.174 | locus YHR079C, strain IRE1 (second series), stronger effect = lower value 0.0547 | locus YHR079C, strain IRE1, stronger effect = lower value 0.181 | locus YHR094C, strain hxt1, stronger effect = lower value 0.0577 | locus YHR129C, strain ARP1, stronger effect = lower value 0.0553 | locus YHR142W, strain chs7, stronger effect = lower value 0.0817 | locus YHR200W, strain rpn10, stronger effect = lower value 0.0598 | locus YIL066C, strain RNR3, stronger effect = lower value 0.0519 | locus YIL073C, strain SPO22, stronger effect = lower value 0.132 | locus YIL125W, strain kgd1, stronger effect = lower value 0.0561 | locus YIR030C, strain dcg1, stronger effect = lower value 0.0588 | locus YJL092W, strain hpr5, stronger effect = lower value 0.08 | locus YJL095W, strain BCK1 (second series), stronger effect = lower value 0.0601 | locus YJL095W, strain BCK1, stronger effect = lower value 0.0573 and 0.268 | locus YJL115W, strain asf1, stronger effect = lower value 0.123 | locus YJL129C, strain trk1, stronger effect = lower value 0.257 | locus YJL134W, strain LCB3, stronger effect = lower value 0.0484 | locus YJL154C, strain vps35, stronger effect = lower value 0.165 | locus YJL164C, strain tpk1, stronger effect = lower value 0.0744 | locus YJL166W, strain qcr8, stronger effect = lower value 0.0848 | locus YJL168C, strain set2, stronger effect = lower value 0.0599 | locus YJL187C, strain SWE1 (second series), stronger effect = lower value 0.0487 | locus YJL187C, strain SWE1, stronger effect = lower value 0.0904 | locus YJR043C, strain POL32, stronger effect = lower value 0.0693 | locus YJR066W, strain TOR1, stronger effect = lower value 0.735
